The values below come from PubChem BioAssay (NCI).

The panel holds about 79,000 compounds, 15% with a hit somewhere; the sample as a whole holds those more often. A number with no mark means an inactive call. Active and inactive are the calls of the source. No stated cut-off is given here; in the data, active means growth inhibition above about 70%; inactive means the rest.

Test [1] in a line: NCI Yeast Anticancer Drug Screen. Data for the rad50 strain (AID 155).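 Further: 0% = growth of vehicle-only cultures of the same strain.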 The settings on record: S. cerevisiae rad50 strain growth inhibition, stronger effect = higher value. The essentials:
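DNA repair mutant yeast, compound exposure, growth read-out; inhibition is taken relative to vehicle.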

Test [2] in a line: NCI Yeast Anticancer Drug Screen. Data for the mec2-1 strain (AID 157). The settings on record: S. cerevisiae mec2-1 strain, stronger effect = higher value. The method, boiled down: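 Yeast mec2-1 mutant treated with compound. Readout: growth inhibition vs vehicle controls.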
Test [3] is described as follows: NCI Yeast Anticancer Drug Screen. Data for the sgs1 mgt1 strain (AID 161).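 Further: 0% = growth of cultures given vehicle only.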 The settings on record: S. cerevisiae sgs1 mgt1 strain, stronger effect = higher value. The essentials:
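Test agents were incubated with a DNA-repair-mutant yeast strain. Growth was then read and compared against vehicle-treated controls.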

Test [4] is described as follows: NCI Yeast Anticancer Drug Screen. Data for the cln2 rad14 strain (AID 165).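 Further: 0% = growth equal to vehicle treated cultures.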 The settings on record: S. cerevisiae cln2 rad14 strain, stronger effect = higher value. The essentials: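 cln2 rad14 yeast strain; compound exposure; growth inhibition read vs vehicle controls.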
Test [5] can be described thus: NCI Yeast Anticancer Drug Screen. Data for the bub3 strain (AID 167). The settings on record: S. cerevisiae bub3 mutant strain, stronger effect = higher value. The essentials: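 In this screen, a yeast mutant lacking normal mitotic checkpoint function is challenged with compound. Relative growth versus vehicle gives the inhibition value.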
Test [6] can be described thus: NCI Yeast Anticancer Drug Screen. Data for the mlh1 rad18 strain (AID 175). The settings on record: S. cerevisiae mlh1 rad18 strain growth inhibition, stronger effect = higher value. The essentials: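 Yeast w/ defined DNA-repair lesions; compound exposure; growth vs vehicle controls → % inhibition.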
Where [7] appears, read: at 5.0 µM (retest, dose inferred, filed as 0.5).
Setting [8] is: at 50.0 µM (retest, dose inferred, filed as 5.0).

In the case of `Nc1c(Cl)[nH]c(C(F)(F)F)nc1=S`, the growth inhibition in test [1] (setting [7]) is -2%; in test [1] (setting [8]), -7%; in test [1] (at 50.0 µM), 5.2%; in test [2] (setting [7]), -7%; in test [2] (setting [8]) it was -1%; in test [2] (at 50.0 µM), -4.75%. The growth inhibition in test [3] (setting [7]) was -9%; in test [3] (setting [8]), -7%; in test [3] (at 50.0 µM) it was -2.45%; in test [4] (setting [7]) it was -7%; in test [4] (setting [8]), 4%; in test [4] (at 50.0 µM), 15.3%. The growth inhibition was -3% in test [5] (setting [7]); 10% in test [5] (setting [8]); -9.45% in test [5] (at 50.0 µM); 0% in test [6] (setting [7]); 1% in test [6] (setting [8]); 23.3% in test [6] (at 50.0 µM).
As to `N#CC(NNC(=O)c1ccccc1O)c1c(O)ccc2ccccc12` (stereo unspecified), the growth inhibition is -4% in test [1] (setting [7]); 59% in test [1] (setting [8]); 74.3% (active) in test [1] (at 50.0 µM); 22% in test [2] (setting [7]); 51% in test [2] (setting [8]); 38.9% in test [2] (at 50.0 µM). Also, the growth inhibition was -5% in test [3] (setting [7]); 50% in test [3] (setting [8]); 61.9% in test [3] (at 50.0 µM); 16% in test [4] (setting [7]); 62% in test [4] (setting [8]); 41.4% in test [4] (at 50.0 µM). Also, the growth inhibition in test [5] (setting [7]) was 17%; in test [5] (setting [8]), 79% (active); in test [5] (at 50.0 µM), 56.1%; in test [6] (setting [7]), 4%; in test [6] (setting [8]), 82% (active); in test [6] (at 50.0 µM), 51.5%.
With `CC(C)OC(=O)Oc1c(Cl)c(Cl)c(Cl)c(Cl)c1Cl`, the growth inhibition in test [1] (setting [7]) is -3%; in test [1] (setting [8]) it was 97% (active); in test [1] (at 50.0 µM), 62%; in test [2] (setting [7]), 0%; in test [2] (setting [8]) it was 99% (active); in test [2] (at 50.0 µM) it was 50.6%. The growth inhibition in test [3] (setting [7]) is -2%; in test [3] (setting [8]), 98% (active); in test [3] (at 50.0 µM) it was 55%; in test [4] (setting [7]) it was 5%; in test [4] (setting [8]), 98% (active); in test [4] (at 50.0 µM), 15.9%. Also, the growth inhibition is 2% in test [5] (setting [7]); 99% (active) in test [5] (setting [8]); 74.4% (active) in test [5] (at 50.0 µM); -1% in test [6] (setting [7]); 96% (active) in test [6] (setting [8]); 56.8% in test [6] (at 50.0 µM).
For the molecule `CC(=O)N(C)c1ccc(/C=C2\C=Cc3ccccc32)cc1`, the growth inhibition is 9% in test [1] (setting [7]); 91% (active) in test [1] (setting [8]); 41.2% in test [1] (at 50.0 µM); 4% in test [2] (setting [7]); 94% (active) in test [2] (setting [8]); 39.7% in test [2] (at 50.0 µM). Moreover, the growth inhibition in test [3] (setting [7]) is 10%; in test [3] (setting [8]), 93% (active); in test [3] (at 50.0 µM), 26.3%; in test [4] (setting [7]) it was -4%; in test [4] (setting [8]), 81% (active); in test [4] (at 50.0 µM) it was 32.8%. The growth inhibition in test [5] (setting [7]) was 7%; in test [5] (setting [8]) it was 94% (active); in test [5] (at 50.0 µM), 72.2% (active); in test [6] (setting [7]) it was 11%; in test [6] (setting [8]) it was 92% (active); in test [6] (at 50.0 µM), 56.3%.
In the case of `O=P(C(=S)Nc1ccccc1Cl)(c1ccccc1)c1ccccc1`, the growth inhibition in test [1] (setting [7]) was 15%; in test [1] (setting [8]) it was 96% (active); in test [1] (at 50.0 µM), 88.5% (active); in test [2] (setting [7]), 16%; in test [2] (setting [8]), 98% (active); in test [2] (at 50.0 µM), 90.5% (active). Further, the growth inhibition in test [3] (setting [7]) was -1%; in test [3] (setting [8]) it was 96% (active); in test [3] (at 50.0 µM) it was 92.8% (active); in test [4] (setting [7]), -6%; in test [4] (setting [8]), 97% (active); in test [4] (at 50.0 µM), 87.5% (active). Besides, the growth inhibition in test [5] (setting [7]) is -26%; in test [5] (setting [8]), 97% (active); in test [5] (at 50.0 µM), 89.2% (active); in test [6] (setting [7]) it was -26%; in test [6] (setting [8]) it was 96% (active); in test [6] (at 50.0 µM) it was 89.2% (active).
With `O=[N+]([O-])c1c(Cl)c(Cl)c(O)c(Cl)c1Cl`, the growth inhibition in test [1] (setting [7]) is 55%; in test [1] (setting [8]) it was 80% (active); in test [1] (at 50.0 µM), 76.5% (active); in test [2] (setting [7]), 44%; in test [2] (setting [8]) it was 83% (active); in test [2] (at 50.0 µM), 78.7% (active). In addition, the growth inhibition was 75% (active) in test [3] (setting [7]); 87% (active) in test [3] (setting [8]); 90% (active) in test [3] (at 50.0 µM); 31% in test [4] (setting [7]); 64% in test [4] (setting [8]); 30.9% in test [4] (at 50.0 µM). Besides, the growth inhibition is 55% in test [5] (setting [7]); 75% (active) in test [5] (setting [8]); 78.2% (active) in test [5] (at 50.0 µM); 32% in test [6] (setting [7]); 89% (active) in test [6] (setting [8]); 70.8% (active) in test [6] (at 50.0 µM).
In the case of `Cc1ccc(O)c(C(C)c2ccccc2)c1` (stereo unspecified), the growth inhibition in test [1] (setting [7]) is 6%; in test [1] (setting [8]), 97% (active); in test [1] (at 50.0 µM), 99.2% (active); in test [2] (setting [7]), -20%; in test [2] (setting [8]), 99% (active); in test [2] (at 50.0 µM), 99.6% (active). The growth inhibition was -3% in test [3] (setting [7]); 97% (active) in test [3] (setting [8]); 98.8% (active) in test [3] (at 50.0 µM); -8% in test [4] (setting [7]); 96% (active) in test [4] (setting [8]); 98.8% (active) in test [4] (at 50.0 µM). Moreover, the growth inhibition was 21% in test [5] (setting [7]); 98% (active) in test [5] (setting [8]); 98.8% (active) in test [5] (at 50.0 µM); 2% in test [6] (setting [7]); 98% (active) in test [6] (setting [8]); 99.1% (active) in test [6] (at 50.0 µM).
